Reference: PubChem BioAssay (NCATS)
Where “and” joins values, the source holds several entries; their conditions need not be identical. Identical values can stand only once. Results filed as inconclusive are left out. A structure can be active in one record and inactive in another. Calls of active or inactive are those of the source. Calls follow the shape of the dose curve; as a rule, active = well fitted curve in the direction sought with a large enough effect; inconclusive = small, poorly fitted or top-dose-only effect, or another doubt; inactive = no such curve, though single readings can be large; an effect the other way counts as inactive or inconclusive.

Tests used:
CRL-7250 = normal cell line; assay: Cytotoxic Profiling of Annotated Libraries Using Quantitative High-Throughput Screening (AID 1296008); conditions: Five cell lines viability, CellTiter-Glo ATP luminescence, 48-72 h; max response: active compounds read low; also: nearly all actives have a fitted effect of over 60% in size; also: potency is read from the fitted curve at half-maximal effect; as to max response: % is scaled to controls: 0 for no effect and ±100 for the full control effect
Summary of the method: (§1)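 Cytotoxicity was measured as CellTiter-Glo ATP luminescence, read after 10 min at room temperature. Compound treatment of the cells lasted 48 or 72 hr at 37 degrees Celsius in a qHTS format.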

HaCat [1] = assay: as above; conditions: Five cell lines viability, CellTiter-Glo ATP luminescence, 48-72 h; max response: active compounds read low
Summary of the method: as §1

KB-3-1 = assay: as above; conditions: Five cell lines viability, CellTiter-Glo ATP luminescence, 48-72 h; max response: active compounds read low
Summary of the method: as §1

NIH3T3 = assay: as above; conditions: Five cell lines viability, CellTiter-Glo ATP luminescence, 48-72 h; max response: active compounds read low
Summary of the method: as §1

MCC-13 = assay: qHTS assay to identify novel small-molecules to repurpose for Merkel cell carcinoma treatment (AID 1296009); conditions: MCC and control cell lines, CellTiter-Glo viability, 72 h; series mostly up to 46 µM; also: nearly all actives have a fitted effect of over 60% in size; also: potency is read from the fitted curve at half-maximal effect
Summary of the method: (§2)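 After compound transfer in DMSO, plates were kept 72 hr at 37 degree celsius. Luminescent ATP signal from CellTiter-Glo served as viability measure, normalized against DMSO and no-cell controls.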

MCC-26 = assay: as above; conditions: MCC and control cell lines, CellTiter-Glo viability, 72 h; series mostly up to 46 µM
Summary of the method: as §2

UISO = assay: as above; conditions: MCC and control cell lines, CellTiter-Glo viability, 72 h; series mostly up to 46 µM
Summary of the method: as §2

WaGa = assay: as above; conditions: MCC and control cell lines, CellTiter-Glo viability, 72 h; series mostly up to 46 µM
Summary of the method: as §2

HEK293 = assay: Cytotoxic Profiling of Annotated Libraries Using Quantitative High-Throughput Screening (AID 1296008); conditions: Five cell lines viability, CellTiter-Glo ATP luminescence, 48-72 h; max response: active compounds read low; also: nearly all actives have a fitted effect of over 60% in size; also: potency is read from the fitted curve at half-maximal effect; as to max response: % is scaled to controls: 0 for no effect and ±100 for the full control effect
Summary of the method: as §1

MKL-1 = assay: qHTS assay to identify novel small-molecules to repurpose for Merkel cell carcinoma treatment (AID 1296009); conditions: MCC and control cell lines, CellTiter-Glo viability, 72 h; series mostly up to 46 µM; also: nearly all actives have a fitted effect of over 60% in size; also: potency is read from the fitted curve at half-maximal effect
Summary of the method: as §2

MKL-2 = assay: as above; conditions: MCC and control cell lines, CellTiter-Glo viability, 72 h; series mostly up to 46 µM
Summary of the method: as §2

C33A = assay: Primary qHTS to identify gynecologic anti-cancer compounds using libraries of approved drugs and bioactive compounds (AID 1345084); conditions: Gynecologic cancer cell panel viability, ATPlite luminescence, 48 h; series mostly up to 57.5 µM; also: % is scaled to controls: 0 for no effect and ±100 for the full control effect; nearly all actives have a fitted effect of over 55% in size
Summary of the method: (§3)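 Five-point cytotoxicity, 48 h drug exposure at 37 C, 5% CO2, on cells seeded 16 h beforehand. ATP content read by ATPlite luminescence.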

CAOV3 = assay: as above; conditions: Gynecologic cancer cell panel viability, ATPlite luminescence, 48 h; series mostly up to 57.5 µM
Summary of the method: as §3

W2 = assay: qHTS profiling for inhibitors of Plasmodium falciparum proliferation (AID 504749); conditions: P. falciparum in erythrocytes, SYBR Green DNA, 72 h; series mostly up to 28.7 µM
Summary of the method: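 Three-day growth assay of blood-stage parasites in erythrocytes (0.3% parasitemia, 2.5% hematocrit) at 37 C, 5% CO2, quantified by SYBR Green DNA staining after overnight detergent lysis.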

HACAT [2] = assay: qHTS assay to identify novel small-molecules to repurpose for Merkel cell carcinoma treatment (AID 1296009); conditions: MCC and control cell lines, CellTiter-Glo viability, 72 h; at 44.8 µM (top of the series) unless noted; also: nearly all actives have a fitted effect of over 60% in size; also: potency is read from the fitted curve at half-maximal effect
Summary of the method: as §2

O=C1c2c(O)cc(O)cc2O[C@H](c2cc(O)c(O)c(O)c2)[C@H]1O
active: Potency (WaGa) 2.35 µM
inactive: max response (CRL-7250) 1.37% | max response (HaCat [1]) -8.4% | max response (KB-3-1) 4.36% | max response (NIH3T3) 4.33% | Potency (MCC-13) | Potency (MCC-26) | Potency (UISO)

O=C1C(Cl)=C(NCCN2CCOCC2)C(=O)c2ncccc21
active: Potency (CRL-7250) 9.35 µM | Potency (HEK293) 13.2 µM | Potency (KB-3-1) 20.9 µM | Potency (NIH3T3) 2.64 µM | Potency (MCC-13) 16.6 µM | Potency (MCC-26) 8.33 µM | Potency (MKL-1) 1.32 µM | Potency (MKL-2) 2.96 µM | Potency (UISO) 8.33 µM

CC[C@H]1OC(=O)[C@H](C)C(=O)[C@H](C)[C@@H](O[C@H]2O[C@H](C)C[C@H](N(C)C)[C@@H]2O)[C@](C)(OC)C[C@@H](C)C(=O)[C@H](C)[C@H]2N(CCCCn3cnc(-c4cccnc4)c3)C(=O)O[C@]12C
inactive: max response (CRL-7250) -7.01% | max response (HaCat [1]) -0.424% | max response (KB-3-1) 2.84% | max response (NIH3T3) -10.2% | Potency (MCC-13) | Potency (MCC-26) | Potency (MKL-1) | Potency (MKL-2) | Potency (UISO) | Potency (WaGa)

O=C1NC(=O)C(=Cc2ccc(-c3ccc(F)cc3)o2)S1
inactive: max response (CRL-7250) -0.559% | max response (HaCat [1]) -17.4% | max response (KB-3-1) -5.29% | max response (NIH3T3) -13.2% | Potency (MCC-13) | Potency (MCC-26) | Potency (MKL-1) | Potency (MKL-2) | Potency (UISO) | Potency (WaGa)

O=c1cc(-c2ccc(O)cc2)oc2cc(O)cc(O)c12
inactive: max response (CRL-7250) -23.1% | max response (HaCat [1]) -20% | max response (KB-3-1) 3.99% | max response (NIH3T3) -14.4% | Potency (MCC-13) | Potency (MCC-26)
active: Potency (MKL-1) 2.35 µM | Potency (MKL-2) 1.66 µM | Potency (WaGa) 2.09 µM

COC[C@@H](c1ccc(C(F)(F)F)cc1)N1CCN(C2(C)CCN(C(=O)c3c(C)ncnc3C)CC2)C[C@H]1C
inactive: max response (CRL-7250) -6.4% | max response (HaCat [1]) -0.948% | max response (KB-3-1) 5.03% | max response (NIH3T3) 4.62% | Potency (MCC-13) | Potency (MKL-1) | Potency (MKL-2) | Potency (UISO) | Potency (WaGa) | Potency (C33A) | Potency (CAOV3)

CC/C(=C(\c1ccccc1)c1ccc(OCCN(C)C)cc1)c1ccccc1
inactive: max response (CRL-7250) -3.24% | max response (HaCat [1]) -10.4% | max response (KB-3-1) -11% | Potency (C33A)
active: Potency (W2) 13.5 µM | Potency (MKL-2) 26.6 µM | Potency (UISO) 21.1 µM

NC(=O)c1cnc(-c2ccc(C3(N)CCC3)cc2)c(-c2ccccc2)c1
inactive: max response (HaCat [1]) -22.7% | max response (KB-3-1) -11.5% | max response (NIH3T3) 4.42% | Potency (MCC-13) | Potency (MKL-1) | Potency (MKL-2) | Potency (UISO) | Potency (WaGa)
active: Potency (HEK293) 23.5 µM and 18.4 µM

O=C1NC(=O)C(=Cc2cccc(C(F)(F)F)c2)S1
inactive: outcome (CRL-7250) | max response (HaCat [1]) -6.56% | max response (NIH3T3) -7.62% | Potency (MCC-13) | Potency (MCC-26) | Potency (MKL-1) | Potency (MKL-2) | Potency (WaGa)

O=C(Nc1ccccc1Br)N[C@@H]1CCN(c2ccc(C(F)(F)F)cn2)C1
inactive: max response (CRL-7250) -5.42% | max response (HaCat [1]) 4.65% | max response (NIH3T3) -2.32% | Potency (MCC-13) | Potency (MCC-26) | Potency (MKL-1) | Potency (MKL-2) | Potency (UISO) | Potency (WaGa)

CCc1ccc(C=C2SC(=S)NC2=O)cc1
inactive: max response (HEK293) -22.6% | max response (HaCat [1]) -1.5% | max response (KB-3-1) -5.67% | max response (NIH3T3) -14.4% | Potency (MCC-13) | Potency (MCC-26) | Potency (MKL-1) | Potency (MKL-2) | Potency (UISO) | Potency (WaGa)

COc1cc2ncnc(Nc3ccc(F)c(Cl)c3)c2cc1OCCCN1CCOCC1
active: Potency (HEK293) 7.62 µM and 16.8 µM | Potency (HaCat [1]) 531 nM and 2.06 µM | Potency (MKL-2) 13.3 µM | Potency (UISO) 26.6 µM
inactive: max response (HaCat [1]) -57.3% | max response (KB-3-1) -3.97% and -1.38% and 3.83% | max response (NIH3T3) -12.1% and -4.13% | Potency (MCC-26) | Potency (C33A)

CC=CCC=CCCC(=O)[C@H]1O[C@@H]1C(N)=O
inactive: outcome (CRL-7250) | outcome (HaCat [1]) | max response (NIH3T3) 1.26% | outcome (HACAT [2]) | Potency (MCC-13) | Potency (MCC-26) | Potency (UISO) | Potency (WaGa)

CO[C@H]1C[C@@H]2CC[C@@H](C)[C@@](O)(O2)C(=O)C(=O)N2CCCC[C@@H]2C(=O)O[C@H]([C@H](C)C[C@@H]2CC[C@H](OP(C)(C)=O)[C@H](OC)C2)CC(=O)[C@H](C)C=C(C)[C@@H](O)[C@@H](OC)C(=O)[C@H](C)C[C@H](C)C=CC=CC=C1C
inactive: max response (CRL-7250) -18.4% | outcome (HaCat [1]) | max response (NIH3T3) 4.15% | outcome (HACAT [2]) | Potency (MCC-13) | Potency (MCC-26) | Potency (MKL-2) | Potency (UISO)
active: Potency (WaGa) 23.5 µM

CC[C@]1(O)C[C@@H]2CN(CCc3c([nH]c4ccccc34)[C@@](C(=O)OC)(c3cc4c(cc3OC)N(C=O)[C@@H]3C45CCN4CC=C[C@](CC)([C@H]45)[C@@H](OC(C)=O)[C@]3(O)C(=O)OC)C2)C1 (some centres undefined)
inactive: max response (CRL-7250) -20.2% | max response (NIH3T3) -0.0535% | Potency (MCC-13) | Potency (MCC-26) | Potency (MKL-1)

C=CCc1ccc(O)c(-c2ccc(O)c(CC=C)c2)c1
active: Potency (HaCat [1]) 20.9 µM
inactive: max response (HEK293) -27.3% | max response (NIH3T3) -7.37% | Potency (MCC-13) | Potency (MCC-26) | Potency (WaGa)

COc1cc(N2CCC(N3CCN(C)CC3)CC2)ccc1Nc1ncnc(Nc2ccccc2S(=O)(=O)C(C)C)n1
inactive: Potency (MKL-2) | Potency (WaGa)
active: Potency (HEK293) 14.6 µM | Potency (HaCat [1]) 7.31 µM | Potency (KB-3-1) 8.33 µM | Potency (NIH3T3) 3.32 µM and 3.66 µM | Potency (MCC-26) 11.8 µM
